Laboratory results published in PubChem BioAssay (NCATS).
Where “and” joins values, the source holds several entries; their conditions need not be identical. Equal entries are not always repeated. Records with an inconclusive call do not appear. Values without a mark were called inactive. Calls of active or inactive are those of the source. Calls follow the shape of the dose curve; as a rule, active = well fitted curve in the direction sought with a large enough effect; inconclusive = small, poorly fitted or top-dose-only effect, or another doubt; inactive = no such curve, though single readings can be large; an effect the other way counts as inactive or inconclusive.

Tests used:
[1] = Primary qHTS for inhibitors of nuclear receptor binding SET domain protein 2 (NSD2) in an isogenic RCH-ACV NSD2 p.E1099K mutant (9B) (AID 1645876)
[2] = Primary qHTS for inhibitors of nuclear receptor binding SET domain protein 2 (NSD2) in an RCH-ACV wild type WT cells (2C) (AID 1645877)
% is scaled to controls: 0 for no effect and ±100 for the full control effect; potency is read from the fitted curve at half-maximal effect.
Also: nearly all actives have a fitted effect of over 70% in size.

## C1=Cc2ccccc2C(=C2CCN(CCCCc3nn[nH]n3)CC2)c2ccccc21
[1]
  Potency: inactive
[2]
  Potency: inactive

## O=C(Nc1cnc(Cl)nc1)c1ccc(F)c(F)c1
[1]
  Potency: inactive
[2]
  Potency: inactive

## CC(C)(F)CC(NC(c1ccc(-c2ccc(S(C)(=O)=O)cc2)cc1)C(F)(F)F)C(=O)NC1(C#N)CC1 (configuration not stated)
[1]
  Potency: inactive
[2]
  Potency: inactive

## CC(C)C[C@@H]1NC(=O)[C@@H]2C[C@@]34C[C@@H]5[C@@]6(C)CCCC(C)(C)C6CC[C@@]5(C)N(c5ccccc53)[C@H]4N2C1=O (some centres not stated)
[1]
  Potency: 3.55 µM (active)
[2]
  Potency: 3.99 µM (active)

## CCCCCCCCC(=O)N[C@H](CN1CCCC1)[C@H](O)c1ccc2c(c1)OCCO2
[1]
  Potency: 23 µM (active)
[2]
  Potency: 18.3 µM (active)

## C=C1C(=O)OC2/C=C(\C)CC/C=C(\C)CC(OC(C)=O)C12 (configuration not stated)
[1]
  Potency: 12.9 µM (active)
[2]
  Potency: 6.49 µM (active)

## COc1ccc(CCc2nc3cc(-c4c(C)noc4C)ccc3n2CC(C)N2CCOCC2)cc1Cl (configuration not stated)
[1]
  Potency: 2.3 µM (active)
[2]
  Potency: 2.58 µM (active)

## COc1ccc(CCO[C@@H]2O[C@H](CO[C@H]3OC[C@](O)(CO)[C@H]3O)[C@@H](OC(=O)/C=C/c3ccc(O)c(O)c3)[C@H](O[C@@H]3O[C@@H](C)[C@H](O)[C@@H](O)[C@H]3O)[C@H]2O)cc1OC
[1]
  Potency: 6.08 µM (active)
[2]
  Potency: 4.83 µM (active)

## C#CCCCn1cc(-c2cccc3c2N[C@H](C)CC(=O)N3)cn1
[1]
  Potency: 23 µM (active)
[2]
  Potency: 14.5 µM (active)

## Cn1ncc(Cl)c1-c1cc(C(=O)N[C@H](CN)Cc2ccc(F)c(F)c2)oc1Cl
[1]
  Potency: 0.649 µM (active)
[2]
  Potency: 0.515 µM (active)

## COC1CC/C=C(\C)C(=O)Nc2cc(O)cc(c2)CC(C)CC(OC)C(O)C(C)/C=C(\C)C1OC(N)=O (configuration not stated)
[1]
  Potency: 2.52 µM (active)
[2]
  Potency: 2.82 µM (active)

## COC1CC(O[C@H]2CC[C@]3(C)C4CC[C@@]5(C)C(=O)[C@]4(CC[C@@H]3C2)CC[C@@H]5C2=CC(=O)OC2)OC(C)C1OC1OC(COC2OC(CO)C(O)C(O)C2O)C(O)C(O)C1O (some centres not stated)
[1]
  Potency: 1.54 µM (active)
[2]
  Potency: 2.75 µM (active)

## CCOc1cc(C(C)(C)C)ccc1C1=NC(C)(c2ccc(Cl)cc2)C(C)(c2ccc(Cl)cc2)N1C(=O)N1CCN(CCCS(C)(=O)=O)CC1 (configuration not stated)
[1]
  Potency: 0.817 µM (active)
[2]
  Potency: 0.258 µM (active)

## C=C(C)C(=O)OC1CC(CO)CCC/C(CO)=C/C2OC(=O)C(=C)C21 (configuration not stated)
[1]
  Potency: 2.53 µM (active)
[2]
  Potency: 2.01 µM (active)

## CN1CCN(C2CCN(C(=O)Nc3cc(Oc4ccc(NC(=O)C5(C(=O)Nc6ccc(F)cc6)CC5)c(F)c4)ccn3)CC2)CC1
[1]
  Potency: 6.49 µM (active) and 11.8 µM (active)
[2]
  Potency: 7.28 µM (active) and 10.5 µM (active)

## C=C1C(=O)O[C@@H]2[C@H]1CC[C@H](C)C(CCC(=O)O)C2(C)O (some centres not stated)
[1]
  Potency: 18.3 µM (active)
[2]
  Potency: 12.9 µM (active)

## CC(=O)OC1C(O)CC2(C)C(CCC3(C)C2CC=C2C4C5(CCC(CO[C@@H]6O[C@H](CO)[C@@H](O)[C@H](O)[C@H]6O)(OC5=O)C4(C)O)C(O)CC23C)C1(C)C (some centres not stated)
[1]
  Potency: inactive
[2]
  Potency: inactive

## CCC/C=C/C=C/C1CC(O)C2(O)C(=O)OCC12 (configuration not stated)
[1]
  Potency: inactive
[2]
  Potency: inactive

## COc1ccc(C2=NC(c3ccc(Cl)cc3)C(c3ccc(Cl)cc3)N2C(=O)N2CCNC(=O)C2)c(OC(C)C)c1 (configuration not stated)
[1]
  Potency: 5.78 µM (active)
[2]
  Potency: 2.58 µM (active)

## Cc1ccc(-c2ncccn2)c(C(=O)N2C[C@H](COc3ccc(F)cn3)CC[C@H]2C)c1
[1]
  Potency: inactive
[2]
  Potency: inactive

## CC[C@@H](C)Nc1cc(C(=O)NC2CC3CCC(C2)N3c2ccc(C(=O)C3CC3)cn2)c(C)cc1C(N)=O (some centres not stated)
[1]
  Potency: 0.118 µM (active)
[2]
  Potency: 0.132 µM (active)

## C[C@H]1CC[C@@]2(OC1)O[C@H]1CC3C4CC[C@H]5C[C@@H](O)CC[C@]5(C)C4=CC(=O)[C@]3(C)[C@H]1[C@@H]2C (some centres not stated)
[1]
  Potency: inactive
[2]
  Potency: inactive

## C/C(=C\CO[C@@H]1O[C@H](CO[C@H]2OC[C@](O)(CO)[C@H]2O)[C@@H](O)[C@H](O)[C@H]1O)C(C)(C)O
[1]
  Potency: inactive
[2]
  Potency: inactive

## CC(O)(C(=O)C1CC1(CO)COC1OC(CO)C(O)C(O)C1O)C1C(O)CC2C3CC=C4CC(O)CC(O)C4(C)C3C(O)CC21C (configuration not stated)
[1]
  Potency: 0.342 µM (active)
[2]
  Potency: 0.383 µM (active)

## O=C1Nc2ccccc2-c2nc3ccccc3c(=O)n2-c2c(O)cccc21
[1]
  Potency: inactive
[2]
  Potency: inactive

## O=C(c1c(F)ccc(NS(=O)(=O)N2CC[C@@H](F)C2)c1F)c1c[nH]c2ncc(-c3cnc(C4CC4)nc3)cc12
[1]
  Potency: 11.8 µM (active)
[2]
  Potency: 11.6 µM (active)

## C=C[C@@]1(C)C=C2C(=O)C(O)=C3[C@](C)(C(=O)O)CC[C@@H]4C[C@]34[C@]2(O)C(=O)C1
[1]
  Potency: 10.1 µM (active)
[2]
  Potency: 2.53 µM (active)

## Cc1nc2c(C(F)(F)F)cccc2nc1-c1ccc(-c2cccc(S(C)(=O)=O)c2)cc1
[1]
  Potency: inactive
[2]
  Potency: inactive

## CC(C)/C=C1\NC(=O)C(C(C)C)n2c1nc1ccccc1c2=O (configuration not stated)
[1]
  Potency: inactive
[2]
  Potency: inactive

## CCCCOC(=O)NS(=O)(=O)c1sc(CC(C)C)cc1-c1ccc(Cn2ccnc2)cc1
[1]
  Potency: 23.5 µM (active)
[2]
  Potency: 20.9 µM (active)

## COc1cccc(NCCC2(c3ccccc3)CC(C)(C)OC(C)(C)C2)c1
[1]
  Potency: inactive
[2]
  Potency: inactive

## CC(=O)OC1CC(C)(C(=O)O)CC2C3=CC(=O)C4C5(C)CCC(OC6OC(C(=O)O)C(O)C(O)C6OC6OC(C(=O)O)C(O)C(O)C6O)C(C)(C)C5CCC4(C)C3(C)CCC12C (configuration not stated)
[1]
  activity change, negative = viability loss: -3.77% [at 9.23 µM]
[2]
  activity change, negative = cell killing: -8.59% [at 9.23 µM]

## C=C1C(=O)OC2/C=C(\C)CC3C=C(CC/C=C(\C)CCC12)C(=O)O3 (configuration not stated)
[1]
  Potency: 12.7 µM (active)
[2]
  Potency: 4.5 µM (active)

## C=C1CC2OC(=O)C(=C)C2C(O)/C=C(\C)CCC1O (configuration not stated)
[1]
  Potency: 18.3 µM (active)
[2]
  Potency: 16.3 µM (active)

## C=CC(=O)N1CCCN(c2cc(NCCC(=O)O)nc(-c3ccccn3)n2)CC1
[1]
  Potency: inactive
[2]
  Potency: inactive

## Cc1ccc(C(C)C)c(O[C@@H]2O[C@H](CO)[C@@H](O)[C@H](O)[C@H]2O)c1
[1]
  Potency: inactive
[2]
  Potency: inactive

## C/C=C(/C)C(=O)O[C@H]1[C@H](OC(=O)/C(C)=C\C)[C@@]23C(CC1(C)C)[C@]1(CCC4[C@@]5(C)CC[C@H](O[C@@H]6O[C@H](C(=O)O)[C@@H](O)[C@H](O[C@@H]7O[C@H](CO)[C@H](O)[C@H](O)[C@H]7O[C@@H]7O[C@@H](C)[C@H](O)[C@@H](O)[C@H]7O[C@@H]7OC[C@@H](O)[C@H](O)[C@H]7O)[C@H]6O[C@@H]6O[C@H](CO)[C@H](O)[C@H](O)[C@H]6O)C(C)(C)C5CC[C@@]4(C)[C@]1(C)C[C@H]2O)O[C@H]3O (some centres not stated)
[1]
  Potency: 1.22 µM (active)
[2]
  Potency: 2.18 µM (active)

## CC(C)C[C@@H](C(=O)N[C@@H](Cc1ccc(OCc2ccccc2)cc1)C(=O)NC(C)(C)C)N(C)Cc1ccc(C(C)(C)C)cc1
[1]
  Potency: inactive
[2]
  Potency: inactive

## CC1(C)CCC2(C(=O)OC3OC(COC4OC(CO)C(O)C(O)C4O)C(O)C(O)C3O)CCC3(C)C(=CCC4C5(C)CCC(OC6OCC(O)C(O)C6O)C(C)(C)C5CCC43C)C2C1O (configuration not stated)
[1]
  activity change, negative = viability loss: -12.3% [at 9.23 µM]
[2]
  activity change, negative = cell killing: -18.7% [at 9.23 µM]

## C/C=C(\C)C(=O)O[C@H]1C=CC(=O)O[C@H]1/C=C/[C@@H](O)[C@H](C)O
[1]
  Potency: 16.3 µM (active)
[2]
  Potency: 5.78 µM (active)

## C=C(NC(=O)C(=C)NC(=O)c1csc(C2=NC3c4csc(n4)C4NC(=O)c5csc(n5)C(C(C)(O)C(C)O)NC(=O)C5CSC(=N5)/C(=C/C)NC(=O)C(C(C)O)NC(=O)c5csc(n5)C3(CC2)NC(=O)C(C)NC(=O)C(=C)NC(=O)C(C)NC(=O)C(C(C)CC)NC2C=Cc3c(C(C)O)cc(nc3C2O)C(=O)OC4C)n1)C(N)=O (configuration not stated)
[1]
  Potency: 2.3 µM (active)
[2]
  Potency: 0.916 µM (active)

## CC(C)n1cnc2c(-c3cnc(N)nc3)nc(N3CCOCC3)nc21
[1]
  Potency: 0.159 µM (active)
[2]
  Potency: 0.224 µM (active)

## NC(=O)c1cnc(N[C@@H]2CCCC[C@@H]2N)nc1Nc1cccc(-n2nccn2)c1
[1]
  Potency: 1.32 µM (active)
[2]
  Potency: 1.32 µM (active)

## CC1(C)CC[C@]2(C(=O)O)[C@H](O)C[C@]3(C)C(=CCC4[C@@]5(C)CC[C@H](O[C@@H]6O[C@H](CO[C@@H]7OC[C@H](O)[C@H](O)[C@H]7O[C@@H]7OC[C@H](O)[C@H](O)[C@H]7O)[C@@H](O)[C@H](O)[C@H]6O)C(C)(C)C5CC[C@]43C)[C@@H]2C1 (some centres not stated)
[1]
  Potency: 4.35 µM (active)
[2]
  activity change, negative = cell killing: -24.5% [at 9.23 µM]

## O=C(Nc1cccnn1)N1CCN(c2nccc(-c3ccc(F)c(F)c3)n2)CC1
[1]
  Potency: inactive
[2]
  Potency: inactive

## C[C@@H]1CC[C@@]23CC[C@]4(C)[C@@](C=CC5[C@@]6(C)CC[C@H](O)C(C)(C)C6CC[C@]54C)(OC2=O)C3[C@H]1C (some centres not stated)
[1]
  Potency: inactive
[2]
  Potency: inactive

## C=C1C(=O)O[C@@H]2/C=C(\C)CC/C=C(\C)CC[C@@H]12
[1]
  Potency: 14.5 µM (active)
[2]
  Potency: 7.28 µM (active)

## CC1(C)CC[C@]23CO[C@@]4(CCC5[C@@]6(C)CC[C@H](O[C@@H]7OC[C@H](O[C@@H]8O[C@H](CO)[C@@H](O)[C@H](O)[C@H]8O[C@@H]8OC[C@@H](O)[C@H](O)[C@H]8O)[C@H](O)[C@H]7O[C@@H]7O[C@H](CO)[C@@H](O)[C@H](O)[C@H]7O)[C@@](C)(CO)C6CC[C@@]5(C)[C@]4(C)C[C@H]2O)[C@@H]3C1 (some centres not stated)
[1]
  Potency: 1.54 µM (active)
[2]
  Potency: 2.75 µM (active)

## COC1CC(=O)C23C(=O)NC(Cc4c[nH]c5ccccc45)C2C(C)C2(C)OC2C3/C=C/CC(C)CC1O (configuration not stated)
[1]
  Potency: 3.17 µM (active)
[2]
  Potency: 2.52 µM (active)

## CN(C)CCn1cc(-c2ccc(F)cc2)c(-n2cccc2)n1
[1]
  Potency: inactive
[2]
  Potency: inactive

## Cc1[nH]c2ccccc2c1CCNC(=O)c1cccs1
[1]
  Potency: inactive
[2]
  Potency: inactive
